High-throughput results deposited in PubChem BioAssay by National Center for Advancing Translational Sciences (NCATS).
TDP-43 yeast inh: TDP-43 toxicity inhibition in yeast. TDP-43 expressing yeast growth rescue, BacTiter-Glo, 24 h. Potency, µM (highest dose often 46.1 µM), hits mostly activators. 1.8% of 410,000 active. AID 652104; note: nearly all actives have a fitted effect of over 50% in size
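Luminescence from BacTiter-Glo reports growth of TDP-43-expressing yeast after 24 hr at 30 deg C with compound. Cells were raffinose-pregrown to mid-log, then seeded in galactose medium at OD600=0.02.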
FUS yeast rescue: FUS proteinopathy suppression in yeast. 0.24% of 390,000 active. Potency, µM (titrated, usually from 76.6 µM), hits mostly activators. AID 1347120. S. cerevisiae FUS-expressing, growth rescue, OD600, 24 h; note: nearly all actives have a fitted effect of over 55% in size
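Quantitative HTS measuring growth restoration of FUS-toxic yeast. Galactose-induced cells (OD 0.005) were exposed 24hr at 30C to compounds at several concentrations, then absorbance at 600 nm was recorded.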
aSyn yeast inh: inhibitors of alpha-synuclein toxicity in yeast. Yeast expressing alpha-synuclein, growth rescue, BacTiter-Glo, 24 h. Potency, µM (highest dose often 46.1 µM), actives largely listed as activators. 0.14% of 370,000 active; note: nearly all actives have a fitted effect of over 65% in size
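Rescue of yeast growth: cells expressing toxic alpha-synuclein, induced in galactose at OD600 0.02, incubated with compound 24 h at 30 C. ATP luminescence quantified growth; inhibitors of toxicity appear as activators.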
Abeta yeast res: restores growth of yeast expressing A-beta42 peptide. yeast expressing A-beta42, growth rescue, OD600, 48 h; response scale: 0% DMSO, 100% iron-clioquinol control. Potency, µM (series often up to 46.1 µM), actives largely listed as activators. 0.063% of 410,000 active; note: nearly all actives have a fitted effect of over 55% in size
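Yeast growth medium received pinned compounds, then yeast cells expressing toxic A-beta were added; plates incubated at 30 C for 48 hr. Growth read as absorbance at 600 nm, normalized to DMSO and equimolar FeCl3 plus clioquinol controls.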
Of the large screens only hits and unclear results are named; the others gave an inactive call. A selection: hits, their analogues and other compounds. The true share with any hit is near 2.1%. Calls come from the whole dose curve; as a rule, active = well fitted curve in the direction sought with a large enough effect; inconclusive = small, poorly fitted or top-dose-only effect, or another doubt; inactive = no such curve, though single readings can be large; an effect the other way counts as inactive or inconclusive.

Cc1nnc(NC(=O)c2ccc(S(=O)(=O)N(C)Cc3ccccc3)cc2)o1	TDP-43 yeast inh 18µM, aSyn yeast inh inconclusive, Abeta yeast res inconclusive
Cc1ccccc1CC1C(=O)Nc2ccc(Br)cc21 (stereo not given)	TDP-43 yeast inh 12.6µM, Abeta yeast res inconclusive (no result: aSyn yeast inh)
Cc1noc(C)c1COc1ccccc1C(=O)N(C)Cc1ccc(C(C)(C)C)cc1	TDP-43 yeast inh 35µM
Clc1ccc(-c2noc(CSc3nnc(-c4ccncc4)n3-c3ccccc3)n2)cc1	FUS yeast rescue inconclusive
CC(=O)Nc1ccc(-c2nnc(SCc3ccccc3)n2C)cc1	none (no result: TDP-43 yeast inh, FUS yeast rescue, Abeta yeast res)
CCOc1ccccc1N1CCN(C(=O)/C=C/c2cccc([N+](=O)[O-])c2)CC1	TDP-43 yeast inh 14.1µM
Cc1ccc(Cl)cc1N1CCN(C(=O)C2(S(=O)(=O)c3ccc(Cl)cc3)CC2)CC1	none
CC[C@H]1C(c2ccc(F)cc2)=NN(c2ccccc2)[C@@H]1CO	TDP-43 yeast inh 11µM, Abeta yeast res inconclusive
COc1ccc(-c2ccc(C(=O)NCC(C)C)c3occc23)c(C)c1	TDP-43 yeast inh 25µM
CC(C)(C)C1CCc2sc(C(=O)NNC(=O)CCl)cc2C1 (stereo not given)	TDP-43 yeast inh 13µM
COc1cc(CN(C)c2ncnc3sccc23)ccc1OC(F)F	TDP-43 yeast inh 18µM
CCCNC(=O)N(C)C[C@@H]1Oc2cc(C#C[C@H](C)O)ccc2S(=O)(=O)N([C@H](C)CO)C[C@H]1C	aSyn yeast inh 5.01µM
O=c1nc2c(O)cccn2c2c1c(=O)[nH]c1ccccc12	none
Cc1nn2c(C)c(C(=O)NCCc3ccccc3)cnc2c1-c1ccccc1	TDP-43 yeast inh 18µM (no result: aSyn yeast inh)
C/C(=N/NC(=O)c1ccoc1C)c1cccs1	none (no result: TDP-43 yeast inh, aSyn yeast inh, Abeta yeast res)
COc1ccc(C(=O)CCC(=O)O)cc1	none
CCOC(=O)CC[C@@H]1CC[C@]2(CCCN(C(=O)c3ccc4ccccc4n3)C2)O1	none (no result: TDP-43 yeast inh, aSyn yeast inh, Abeta yeast res)
CCSC1=NC2(CCCCC2)Nc2sc3c(c21)CCCC3	FUS yeast rescue 35µM
Cc1nc(Oc2ccccc2)c2ccsc2n1	TDP-43 yeast inh 13µM
O=C(CSc1nc2sc3c(c2c(=O)n1-c1ccc(Cl)cc1)CCC3)Nc1ccc(C(=O)O)cc1	none (no result: TDP-43 yeast inh, aSyn yeast inh, Abeta yeast res)
Cc1cccnc1NC(=O)Nc1cccs1	TDP-43 yeast inh 5µM
CS(=O)(=O)N1CCN(Cc2cc3nc(-c4cccc5[nH]ncc45)nc(N4CCOCC4)c3s2)CC1	none (no result: TDP-43 yeast inh, FUS yeast rescue, Abeta yeast res)
COCOCCn1cc(CN2CCS(=O)(=O)N(Cc3ccc(-c4ccc(Cl)cc4)cc3)C(C(C)C)C2=O)nn1 (stereo not given)	none
Cn1c(CO)c(-c2ccccc2)c2cc([N+](=O)[O-])ccc21	TDP-43 yeast inh 14µM
O=C(O)CCC(=O)c1ccc(C2CCCCCC2)cc1	TDP-43 yeast inh 18µM
CCOC(=O)c1ccc(NC(=O)c2nc[nH]c2C(=O)N[C@@H](C)C(=O)OC(C)(C)C)cc1	TDP-43 yeast inh 28.2µM
CCc1ccc(OCC(=O)Nc2ccncc2)c(Br)c1	none
O=c1c(Cl)c(Cl)cnn1Cc1nnc(-c2ccccc2Br)o1	TDP-43 yeast inh 13µM
CCOC(=O)/C(=C\c1ccc(Cl)cc1)c1nc2sc(C)c(C)c2c(=O)[nH]1	TDP-43 yeast inh 17.8µM
NC(=O)COc1ccc(/C=C2\C(=O)ON=C2c2ccccc2)cc1	TDP-43 yeast inh 22.4µM, aSyn yeast inh 15.8µM (no result: FUS yeast rescue)
O=C(O)CCc1ccc(-c2cccs2)o1	TDP-43 yeast inh inconclusive, aSyn yeast inh 14µM
Cc1cc(/C=C(\C#N)c2nc3ccccc3[nH]2)c(C)n1C	none (no result: FUS yeast rescue)
Cc1ccccc1NC(=O)c1cccc2c1-c1ccccc1C2=O	none (no result: TDP-43 yeast inh, aSyn yeast inh, Abeta yeast res)
CC(=O)c1c(C)[nH]c2ccc(OCC(O)CNCCc3ccccc3)cc12 (stereo not given)	none (no result: TDP-43 yeast inh, FUS yeast rescue, Abeta yeast res)
S=C(c1cccs1)N1CCN(c2ccccc2)CC1	TDP-43 yeast inh 18µM (no result: FUS yeast rescue)
CCCCCC(=O)NC1CCCCN(Cc2ccc(C)cc2)C1=O (stereo not given)	none (no result: TDP-43 yeast inh, aSyn yeast inh, Abeta yeast res)
C[C@H](NC(=O)c1nc[nH]c1C(=O)N[C@@H](Cc1ccccc1)C(=O)OC(C)(C)C)c1ccccc1	FUS yeast rescue inconclusive
CCc1nn(CC(=O)NCCc2ccc(Cl)cc2)c(=O)c2cc3c(OC)cccc3n12	none (no result: aSyn yeast inh)
